PubChem BioAssay (NCI)
Values joined by “and” are separate entries in the source; they are usually repeats but may differ in a detail not shown here. Identical values can stand only once. This is part of a sample that, as a whole, favours compounds with a hit. Of some 79,000 tested, about 15% had one in any assay. More than one record can exist for a structure, and the calls need not agree. Active and inactive are the calls of the source. Rule as the data show it: active = growth inhibition above about 70%; inactive = the rest.

Columns and labels:
[1] = NCI Yeast Anticancer Drug Screen. Data for the rad50 strain (AID 155);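 also: 0% = growth of vehicle-only cultures of the same strain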; conditions: S. cerevisiae rad50 strain growth inhibition; at 50.0 µM; stronger effect = higher value
How it was run: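 Compounds were tested on a yeast strain with an engineered DNA damage repair alteration; the reported value is growth inhibition normalised to vehicle treatment.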

[2] = NCI Yeast Anticancer Drug Screen. Data for the sgs1 mgt1 strain (AID 161);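 also: 0% = growth of cultures given vehicle only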; conditions: S. cerevisiae sgs1 mgt1 strain, stronger effect = higher value
How it was run: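 Yeast cells carrying a defined DNA-repair defect were exposed to test compounds. Growth inhibition was measured relative to vehicle-treated controls.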

[3] = NCI Yeast Anticancer Drug Screen. Data for the cln2 rad14 strain (AID 165);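 also: 0% = growth equal to vehicle treated cultures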; conditions: S. cerevisiae cln2 rad14 strain, stronger effect = higher value
How it was run: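 Relative to vehicle controls, growth inhibition of compound-treated cln2 rad14 yeast was recorded.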

[4] = NCI Yeast Anticancer Drug Screen. Data for the bub3 strain (AID 167); conditions: S. cerevisiae bub3 mutant strain, stronger effect = higher value
How it was run: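 Growth of a checkpoint-deficient yeast mutant is measured after compound exposure. Values represent inhibition relative to vehicle.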

[5] = NCI Yeast Anticancer Drug Screen. Data for the mlh1 rad18 strain (AID 175); conditions: S. cerevisiae mlh1 rad18 strain growth inhibition, stronger effect = higher value
How it was run: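 Test agents were incubated with a yeast strain of defined genotype (DNA damage repair defect). Inhibition of growth was derived by comparison with vehicle-exposed cultures.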

[6] = NCI Yeast Anticancer Drug Screen. Data for the mec2-1 strain (AID 157); conditions: S. cerevisiae mec2-1 strain, stronger effect = higher value
How it was run: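 Readout is yeast growth inhibition, normalised to vehicle-treated controls, in the mec2-1 strain exposed to compound.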

[7] = at 5.0 µM (retest, dose inferred, filed as 0.5)
[8] = at 50.0 µM (retest, dose inferred, filed as 5.0)

Measured: growth inhibition

C=CCC1=C(C)C(OC(=O)C=C(C)C)CC1=O (stereo not drawn)
inactive: [1] 19.8% and -4.3% | [2]; at 50.0 µM -6.15% and -6% | [3]; at 50.0 µM 0.25% and -26.2% | [4]; at 50.0 µM 3.6% and -13.3% | [5]; at 50.0 µM -22% and -37%

CC(C)(C)CC(C)(C)c1ccc(OCCOCCSC(=N)N)cc1
inactive: [2]; [7] 23% | [2]; at 50.0 µM 40.1% | [3]; [7] 13% | [4]; [7] 5% | [5]; [7] 24%
active: [2]; [8] 99% | [3]; [8] 99% | [3]; at 50.0 µM 99.2% | [4]; [8] 99% | [4]; at 50.0 µM 99.5% | [5]; [8] 98% | [5]; at 50.0 µM 97.6%

O=C(c1ccc(O)c(Br)c1)c1ccc(O)c(Br)c1
active: [6]; [7] 76% | [6]; [8] 99% | [6]; at 50.0 µM 76% | [2]; [8] 99% | [3]; [7] 83% | [3]; [8] 99% | [4]; [7] 83% | [4]; [8] 99% | [4]; at 50.0 µM 82.7% | [5]; [7] 76% | [5]; [8] 99% | [5]; at 50.0 µM 88%
inactive: [2]; [7] 44% | [2]; at 50.0 µM 64.4% | [3]; at 50.0 µM 43.5%

CCOC(=O)c1ccc(O)c(O)c1
inactive: [1] -23.9% and 15.5% | [6]; at 50.0 µM -28.1% and 6.75% | [2]; at 50.0 µM -6.65% and 4.05% | [4]; at 50.0 µM -11.8% and 0.7% | [5]; at 50.0 µM -8.8% and -5.75%

CN1C(=O)N/C(=C\c2ccc(S(=O)(=O)N/N=C\C(O)C(O)C(O)C(O)CO)cc2)C1=O (stereo not drawn)
inactive: [1] 2.65% and 7.85% | [6]; at 50.0 µM 8.3% and 22.2% | [3]; at 50.0 µM 7.65% and 3.75% | [4]; at 50.0 µM -19.1% and -1% | [5]; at 50.0 µM 15.3% and 41.5%

CN(C)CC(O)c1cc2ccccc2c2ccccc12 (stereo not drawn)
inactive: [1] 3.3% and -1.9% | [6]; at 50.0 µM 22.6% and -10.7% | [2]; at 50.0 µM 3.4% and -2.3% | [3]; at 50.0 µM -8.8% and -32.2% | [4]; at 50.0 µM 18.4% and -5.5% | [5]; at 50.0 µM 8.65% and -14.2%

Oc1ccc2ccccc2c1CNCc1c(O)ccc2ccccc12
inactive: [1] -1.45% and 2.85% | [6]; at 50.0 µM -7.9% and -34.8% | [3]; at 50.0 µM -23.4% and -2.4% | [4]; at 50.0 µM 26.5% and -20.8% | [5]; at 50.0 µM -8.15% and -9.85%

CC(CSc1n[nH]c(=S)s1)c1ccccc1 (stereo not drawn)
inactive: [6]; [7] 11% | [2]; [7] 14% | [3]; [7] 1% | [4]; [7] 23% | [5]; [7] 12%
active: [6]; [8] 96% | [6]; at 50.0 µM 95.8% | [2]; [8] 96% | [2]; at 50.0 µM 95.8% | [3]; [8] 93% | [3]; at 50.0 µM 95.2% | [4]; [8] 94% | [4]; at 50.0 µM 96.3% | [5]; [8] 94% | [5]; at 50.0 µM 95.1%

COC(=O)C1OC(O[C@H]2CC[C@]3(C)[C@H]4CC=C5[C@@H]6CC(C)(C)CC[C@]6(C(=O)OC6OCC(O)C(O)C6OC6OC(C)C(OC7OCC(O)C(OC8OCC(O)C(O)C8O)C7O)C(OC7OCC(O)C(O)C7O)C6O)CC[C@@]5(C)[C@]4(C)CC[C@H]3C2(C)C)C(O)C(OC2OCC(O)C(O)C2O)C1O (stereo partly drawn)
inactive: [1] 18.1% and 22.6% | [6]; at 50.0 µM 7.8% and 16.5% | [2]; at 50.0 µM 18.6% and 23.1% | [3]; at 50.0 µM 18.1% and 18.7% | [5]; at 50.0 µM 26.2% and 38%

Cn1cc(NC(=O)c2cc(NC(=O)c3cc(NC=O)cn3C)cn2C)cc1C(=O)NCCC(=N)N
-2.2% (inactive) and 91.7% (active): [2]; at 50.0 µM
22.9% (inactive) and 88.5% (active): [3]; at 50.0 µM
-1.75% (inactive) and 91.3% (active): [4]; at 50.0 µM
6.75% (inactive) and 91.5% (active): [6]; at 50.0 µM
12.9% (inactive) and 90% (active): [5]; at 50.0 µM
